# Screening data as filed in PubChem.
# HT1080 IDH1KD tx: qHTS for induction of synthetic lethality in tumor cells producing 2HG: qHTS for the HT-1080-IDH1KD cell line | HT-1080 IDH1 knockdown viability, ATP luminescence, 48 h | 2% of 360,000 active | Potency, µM (doses to about 46.1 µM), usual class: cytotoxic | AID 686971, 2013
#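 Knockdown cells (IDH1KD HT-1080) received compounds 2 h after plating at 750 cells/well and were kept 48 h at 37 °C in 5% FBS RPMI. A CellTiter-Glo luminescence read gave % activity for curve fitting.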
# IL-1B inflam inh: qHTS for Inhibitors of Inflammasome Signaling: IL-1-beta AlphaLISA Primary Screen. THP-1 LPS/ATP IL-1B secretion, AlphaLISA, 16 h; active compounds read low. activity change, % at 57.5 µM. 4.7% of 360,000 active. AID 743279, 2014; in the data active means activity change below about -50%; inconclusive means mostly about -30% to -49%
#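 THP-1 cells pretreated 1 hr with compounds (up to 57.5 uM final), then stimulated with LPS (250 ng/mL final) plus ATP (1.25 mM final); secreted IL-1B measured by AlphaLISA after 16 hr, decreased signal indicating inhibition.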
# HT1080NT lethal: qHTS for induction of synthetic lethality in tumor cells producing 2HG: qHTS for the HT-1080-NT fibrosarcoma cell line; HT-1080-NT fibrosarcoma viability, CellTiter-Glo ATP luminescence, 48 h; Potency, µM (titrated, usually from 46.1 µM), usual class: cytotoxic; 1.6% of 360,000 active;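 further: NT is the 2HG producing partner of a matched IDH1 knockdown line; nearly all actives have a fitted effect of over 55% in size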
#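 Toxicity toward the 2HG-producing NT line was scored as %Activity, normalised to DMSO and no-cell wells, from CellTiter-Glo luminescence after 48 hours' treatment.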
# TDP1 cell CPT: qHTS for Inhibitors of human tyrosyl-DNA phosphodiesterase 1 (TDP1): qHTS in cells in presence of CPT. chicken DT40 Tdp1-/-;hTDP1 cells + 20 nM CPT, ATP luminescence, 48 h. Potency, µM (top dose mostly 46.2 µM), most hits filed as inhibitors. 12% of 420,000 active. AID 686979, 2013; further: nearly all actives have a fitted effect of over 55% in size
#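 Cell growth measured by CellTiter-Glo luminescence after a minimum 48 h, 37 C compound exposure with 20 nM CPT in Tdp1-knockout DT40 cells stably expressing hTDP1, seeded 400/well; qHTS titration format.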
# TDP1 cell noCPT: qHTS for Inhibitors of human tyrosyl-DNA phosphodiesterase 1 (TDP1): qHTS in cells in absence of CPT; DT40 Tdp1-/- hTDP1 cells, no CPT, ATP luminescence, 48 h; Potency, µM (doses to about 46.2 µM), actives largely listed as inhibitors; 15% of 420,000 active; further: nearly all actives have a fitted effect of over 55% in size
#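 Seeded 400 DT40-hTDP1 cells/well (vehicle DMSO, no 20 nM CPT); pinned compounds; ≥48 hr at 37 °C; CellTiter-Glo luminescence as viability measure.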
# Hits are given with their value; – = inactive; ? = inconclusive; · = no result shown; [ ] = remark or other dose. Hits are enriched below; roughly 19% of the tested compounds scored in any of these assays. Unless noted, the call rests on the fitted dose curve; in most records, active means well fitted curve in the direction sought with a large enough effect; inconclusive means small, poorly fitted or top-dose-only effect, or another doubt; inactive means no such curve, though single readings can be large; an effect the other way counts as inactive or inconclusive.
SMILES,HT1080 IDH1KD tx,IL-1B inflam inh,HT1080NT lethal,TDP1 cell CPT,TDP1 cell noCPT
Cc1c(NC(=O)c2ccc(S(=O)(=O)N3CCOCC3)cc2)c(=O)n(-c2ccccc2)n1C,–,–,–,–,–
Cc1cc(C)cc(C(=O)NCc2nc(-c3cccc(NC(=O)c4ccccn4)c3)oc2C)c1,·,·,·,–[9.04 µM],–
O=C(Cc1ccc(S(=O)(=O)N2CCOCC2)s1)N(Cc1ccccc1)c1ccccc1,–,–,–,?,20.6µM
O=C(NCCc1ccccc1)Nc1ccc2c(c1)OCO2,–,–,–,–,–
CN1CCN(C(=O)c2cc3c(c(-c4cccc(-c5cccnc5)c4)n2)[C@H](CCO)N(C(=O)CC2CC2)C3)CC1,–,–,–,–,–
COc1cc2c(cc1OC)C(c1ccccc1F)OC(=O)C2 (stereo not drawn),–,–,–,–,–
C/C(=N\NC(=O)c1ccc(OC2OCCOC2Oc2ccc(C(=O)N/N=C(\C)c3ccncc3)cc2)cc1)c1ccncc1 (stereo not drawn),?,–,?,6.5µM,7.3µM
CCOC(=O)N1CCN(C(=O)CN(Cc2ccc(Cl)cc2)S(=O)(=O)c2ccccc2)CC1,–,–,–,?,20.6µM
CC(C)Oc1ccc(F)cc1-c1cc(C(=O)NCc2cc(C(F)(F)F)cc(C(F)(F)F)c2)[nH]n1,?,?,?,18µM,21µM
O=C(O)CSc1nnc(CSc2nc3ccccc3s2)n1-c1ccccc1,–,–,–,–,–
CCn1cnc2cc(NCc3nc4ccccc4n3Cc3ccccc3)ccc21,–,–,–,15µM,?
Cc1cccc(CNc2cc(-c3cccc(C#N)c3)ncn2)c1,·,·,·,21µM,4.6µM
CCOP(=O)(OCC)/C(C#N)=C(\O)c1ccc(OC)cc1,–,–,–,–,–
O=C(Nc1cccc(F)c1)C1CCN(C(=O)N2CCOc3ccccc32)CC1,–,–,–,?,?
O=C(C1CCN(S(=O)(=O)N2CCC3(CC2)OCCO3)CC1)N1CCC(Cc2ccccc2)CC1,–,-64,–,?,?
COc1ccc(-n2c(=S)[nH]c3cc(C(=O)NCCCN4CCOCC4)ccc3c2=O)cc1OC,–,–,–,–,–
Cc1nnc(SCC(=O)Nc2nccs2)o1,–,–,–,–,–
COc1ccccc1N(C)S(=O)(=O)c1ccc(C(=O)NC(C)(C)C)cc1,–,–,–,–,–
CC(NC(=O)Nc1ccc(Cl)cc1)C(c1cccs1)N1CCOCC1 (stereo not drawn),?,–,?,?,?
O=C(COC(=O)c1cc(S(=O)(=O)N2CCOCC2)c(Cl)cc1Cl)c1ccc[nH]1,–,-99,–,–,–
Cc1c(C(N)=O)sc2ncn(CC(=O)NCCc3ccccc3)c(=O)c12,–,–,–,–,–
CC(NC(=O)C12CC3CC(CC(C3)C1)C2)C(=O)N/N=C/C1=C(N2CCOCC2)C(=C\c2ccccc2)/CC1 (stereo not drawn),?,–,–,?,21µM
O=C(Cn1c(COc2ccccc2)nc2ccccc21)Nc1cc(Cl)cc(Cl)c1,?,–,?,18.4µM,?
c1ccc(CNc2nc(NCCOc3ccccc3)c3sccc3n2)cc1,?,·,?,23µM,16µM
Oc1ccc(N2CCN(c3nnnn3-c3ccccc3)CC2)cc1,–,–,–,?,21µM
C[C@H]1CCC(=O)N([C@H](CC#N)Cc2ccccc2)CC1,–,–,–,–,–
O=C1c2ccccc2C(=O)N1OS(=O)(=O)c1ccc(F)cc1,–,–,–,2.59µM,2.06µM
CCOC(=O)c1cnc2ccc(OC)cc2c1Nc1cccc(C(C)=O)c1,·,·,·,16µM,21µM
C(=Cc1nc2ccccc2o1)c1ccc2c(c1)OCO2,?,–,–,–,?
